Measured values as given in publication PMC5540273 (PLoS ONE, 2017).

System: p38-delta
Settings: concentration: 1 μM, replicates: in singlicate; n = 1
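Note: KINOMEscan kinase panel screen.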

Row | Compound | %Inh
1 | O=C(Nc1n[nH]c2nc(-c3ccccc3)c(Br)cc12)C1CC1 [SB-708998] | 0%
2 | COc1cc2ncn(-c3cc(OCCCc4ccccc4)c(C(N)=O)s3)c2cc1OC [GSK205189] | 6%
3 | COc1cc2nccc(Nc3ccc(OCc4ccc(NC(C)=O)cc4)cc3)c2cc1OC.Cl [GW440135] | 24%
4 | O=c1cc(N2CCOCC2)nc2n(Cc3ccc(F)c(Cl)c3)ccn12 [GSK2297099] | 36%
5 | Nc1ncnc2c1ncn2-c1cccc(F)c1 [SKF-97560] | 0%
6 | Fc1cccc(CSc2nnc(-c3ccc4c(c3)CCO4)o2)c1 | 28%
7 | COc1ccc(CNC(=O)NC2CCN(c3ccnc(Nc4ccc(F)cc4)n3)C2)cc1 (stereo not drawn) [GSK1379706] | 38%
8 | CCCC(=O)Nc1n[nH]c2ncc(-c3cccc4ccccc34)cc12 [SB-642057] | 26%
9 | Cc1nc(N(C)[C@H]2CN(C(=O)CC#N)CC[C@H]2C)c2cc[nH]c2n1 | 0%
10 | CC(C)(C)c1ccc(C(=O)Nc2cn3cc(-c4ccccc4)ccc3n2)cc1 | 34%
11 | Nc1n[nH]c2ncc(-c3ccccc3)cc12 [SB-517081] | 24%
12 | CCC(=O)c1c(-c2ccccc2)c2cc(Cl)ccc2c(=O)n1Cc1cc(S(C)(=O)=O)n(CCC(C)(C)O)n1 | 32%
13 | O=C1NC(=O)C(c2ccccc2)=C1Nc1cccc(O)c1 [SB-390534] | 0%
14 | COC(=O)c1c(-c2ccccc2)c2cc(C)ccc2c(=O)n1Cc1ccccc1 | 21%
15 | COC(=O)c1c(-c2ccccc2)c2cc(Br)ccc2c(=O)n1Cc1ccc(NC(=O)CCC(=O)O)cc1 | 28%
16 | COc1cc2ncn(-c3cc(OCc4ccncc4Br)c(C(N)=O)s3)c2cc1OC [GW854278] | 30%
17 | O=C(NCc1cccs1)c1cc(C(=O)c2c(Cl)cccc2Cl)c[nH]1 [GW823670] | 0%
18 | COc1cc2ncn(-c3cc(OCc4ccncc4)c(C(N)=O)s3)c2cc1OC [GSK336313] | 42%

Row | Compound | %Inh
19 | CCc1nc(-c2cccc(C)c2)c(-c2ccncc2)s1 | 0%
20 | Cc1ccc(Oc2ccc(Nc3ncnc4cc[nH]c34)cc2C)cn1 | 30%
21 | Cl.NS(=O)(=O)c1cccc(Nc2cc(-c3ccc(F)cc3)n[nH]2)c1 [GW824645] | 0%
22 | COc1cc(Nc2nccc(N3CCC(NC(=O)C(C)c4ccc(Cl)cc4)C3)n2)cc(OC)c1OC (stereo not drawn) [GSK1379757] | 43%
23 | COc1cc(Nc2nccc(N3CCC(NC(=O)C4COc5ccccc5O4)C3)n2)cc(OC)c1OC (stereo not drawn) [GSK1379761] | 34%
24 | COc1ccc(-n2cnc3c(N)ncnc32)cc1 [SKF-97236] | 0%
25 | COc1cc2ncn(-c3cc(OCc4ccc(S(C)(=O)=O)cc4)c(C(N)=O)s3)c2cc1OC [GW869979] | 0%
26 | COc1cc2nccc(Nc3cccc(Oc4ccccc4)c3)c2cc1OC.Cl [GW284543] | 22%
27 | C[C@@H]1CC[C@H](C(=O)NC2CCCCC2)CN1c1cc(-c2ccc3c(N)n[nH]c3c2)nc(N)n1 [GSK2291363] | 42%
28 | Cc1cccc(-c2nc(Nc3ccc4c(cnn4C)c3)c3ccccc3n2)n1 [GW876731] | 0%
29 | CCS(=O)(=O)c1ccc(OC)c(Nc2ncc(-c3ccc(F)cc3)o2)c1.Cl [GW591947] | 43%
30 | Cn1c(=O)c(F)c(Nc2ccc(I)cc2F)c2c(=O)n(OC[C@H](O)CO)cnc21 | 0%
31 | CCn1c(-c2ccoc2)nc2cnccc21 [SB-733887] | 25%
32 | COc1cccc(-n2cnc3c(N)ncnc32)c1 [SKF-97416] | 0%
33 | CCC(=O)c1c(-c2ccccc2)c2cc(Cl)ccc2c(=O)n1Cc1cc(C(=O)NC2CC2)n(C)n1 | 35%
34 | COc1ccc(-c2cc3c(C)nc(N)nc3n([C@H]3CC[C@H](OCCO)CC3)c2=O)cn1 | 13%
35 | O=C(NCCNc1ccnc(Nc2ccc(F)cc2)n1)Nc1ccc2c(c1)OCO2 [GSK1379882] | 37%
36 | Cc1cc(Nc2nc(-c3cccc(C)n3)nc3ccccc23)ccn1 [GW872411] | 0%

System: T1, p38-gamma
T1 construct: gene MAPK12
Settings: concentration: 1 μM, replicates: in singlicate; n = 1

Row | Compound | %Inh
37 | O=C(Nc1n[nH]c2nc(-c3ccccc3)c(Br)cc12)C1CC1 [SB-708998] | 26%
38 | COc1cc2ncn(-c3cc(OCCCc4ccccc4)c(C(N)=O)s3)c2cc1OC [GSK205189] | 0%
39 | COc1cc2nccc(Nc3ccc(OCc4ccc(NC(C)=O)cc4)cc3)c2cc1OC.Cl [GW440135] | 0%
40 | O=c1cc(N2CCOCC2)nc2n(Cc3ccc(F)c(Cl)c3)ccn12 [GSK2297099] | 0%
41 | Nc1ncnc2c1ncn2-c1cccc(F)c1 [SKF-97560] | 48%
42 | Fc1cccc(CSc2nnc(-c3ccc4c(c3)CCO4)o2)c1 | 21%
43 | COc1ccc(CNC(=O)NC2CCN(c3ccnc(Nc4ccc(F)cc4)n3)C2)cc1 (stereo not drawn) [GSK1379706] | 4%
44 | CCCC(=O)Nc1n[nH]c2ncc(-c3cccc4ccccc34)cc12 [SB-642057] | 39%
45 | Cc1nc(N(C)[C@H]2CN(C(=O)CC#N)CC[C@H]2C)c2cc[nH]c2n1 | 11%
46 | CC(C)(C)c1ccc(C(=O)Nc2cn3cc(-c4ccccc4)ccc3n2)cc1 | 8%
47 | Nc1n[nH]c2ncc(-c3ccccc3)cc12 [SB-517081] | 31%
48 | CCC(=O)c1c(-c2ccccc2)c2cc(Cl)ccc2c(=O)n1Cc1cc(S(C)(=O)=O)n(CCC(C)(C)O)n1 | 26%
49 | O=C1NC(=O)C(c2ccccc2)=C1Nc1cccc(O)c1 [SB-390534] | 15%
50 | COC(=O)c1c(-c2ccccc2)c2cc(C)ccc2c(=O)n1Cc1ccccc1 | 0%
51 | COC(=O)c1c(-c2ccccc2)c2cc(Br)ccc2c(=O)n1Cc1ccc(NC(=O)CCC(=O)O)cc1 | 21%
52 | COc1cc2ncn(-c3cc(OCc4ccncc4Br)c(C(N)=O)s3)c2cc1OC [GW854278] | 10%
53 | O=C(NCc1cccs1)c1cc(C(=O)c2c(Cl)cccc2Cl)c[nH]1 [GW823670] | 0%
54 | COc1cc2ncn(-c3cc(OCc4ccncc4)c(C(N)=O)s3)c2cc1OC [GSK336313] | 0%

Row | Compound | %Inh
55 | CCc1nc(-c2cccc(C)c2)c(-c2ccncc2)s1 | 10%
56 | Cc1ccc(Oc2ccc(Nc3ncnc4cc[nH]c34)cc2C)cn1 | 35%
57 | Cl.NS(=O)(=O)c1cccc(Nc2cc(-c3ccc(F)cc3)n[nH]2)c1 [GW824645] | 0%
58 | COc1cc(Nc2nccc(N3CCC(NC(=O)C(C)c4ccc(Cl)cc4)C3)n2)cc(OC)c1OC (stereo not drawn) [GSK1379757] | 1%
59 | COc1cc(Nc2nccc(N3CCC(NC(=O)C4COc5ccccc5O4)C3)n2)cc(OC)c1OC (stereo not drawn) [GSK1379761] | 39%
60 | COc1ccc(-n2cnc3c(N)ncnc32)cc1 [SKF-97236] | 12%
61 | COc1cc2ncn(-c3cc(OCc4ccc(S(C)(=O)=O)cc4)c(C(N)=O)s3)c2cc1OC [GW869979] | 24%
62 | COc1cc2nccc(Nc3cccc(Oc4ccccc4)c3)c2cc1OC.Cl [GW284543] | 0%
63 | C[C@@H]1CC[C@H](C(=O)NC2CCCCC2)CN1c1cc(-c2ccc3c(N)n[nH]c3c2)nc(N)n1 [GSK2291363] | 45%
64 | Cc1cccc(-c2nc(Nc3ccc4c(cnn4C)c3)c3ccccc3n2)n1 [GW876731] | 16%
65 | CCS(=O)(=O)c1ccc(OC)c(Nc2ncc(-c3ccc(F)cc3)o2)c1.Cl [GW591947] | 6%
66 | Cn1c(=O)c(F)c(Nc2ccc(I)cc2F)c2c(=O)n(OC[C@H](O)CO)cnc21 | 39%
67 | CCn1c(-c2ccoc2)nc2cnccc21 [SB-733887] | 12%
68 | COc1cccc(-n2cnc3c(N)ncnc32)c1 [SKF-97416] | 52%
69 | CCC(=O)c1c(-c2ccccc2)c2cc(Cl)ccc2c(=O)n1Cc1cc(C(=O)NC2CC2)n(C)n1 | 9%
70 | COc1ccc(-c2cc3c(C)nc(N)nc3n([C@H]3CC[C@H](OCCO)CC3)c2=O)cn1 | 0%
71 | O=C(NCCNc1ccnc(Nc2ccc(F)cc2)n1)Nc1ccc2c(c1)OCO2 [GSK1379882] | 19%
72 | Cc1cc(Nc2nc(-c3cccc(C)n3)nc3ccccc23)ccn1 [GW872411] | 0%
